Measurements: the supplement of paper PMC10849652
About 8,800 targets were measured; listed, in parts, are those with a hit and a random draw of the rest. About 0.5% of all pairs of compound and target were hits. A number with no mark means an inactive call.

Assays:
Assay in all cases: log2 fold change, soluble protein after heating vs DMSO (PISA); higher = thermal stabilisation; K562 lysate, 10 uM; active = over 0.2 and 3.5 SD of the protein, either way, in both replicates (recomputed)
[1] = compound: Cc1cn(-c2cc(NC(=O)c3ccc(C)c(Nc4nccc(-c5cccnc5)n4)c3)cc(C(F)(F)F)c2)cn1 [nilotinib]
Summary of the method: (§1)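 Thermal stability, expressed as log-two fold change relative to solvent controls, is given from duplicates. Crude K562 extract in PBS pH 7.4 with 1 mM MgCl2, at 1 mg/mL protein, was treated with 10 μM compound for 30 min and heated in aliquots for 3 min across 48°C-58°C. After pooling, adjustment to 0.5% NP-40 at 4°C and centrifugation at 21,000xg for 90 min, supernatant protein was measured by TMTpro 16plex LC-MS/MS with channel sums equalised.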

[2] = compound: Cc1nc(Nc2n[nH]c3c2CN(C(=O)N[C@H](CN(C)C)c2ccccc2)C3(C)C)c2sccc2n1
Summary of the method: as §1

[3] = compound: Cc1nc(Nc2ncc(C(=O)Nc3c(C)cccc3Cl)s2)cc(N2CCN(CCO)CC2)n1 [dasatinib]
Summary of the method: as §1

[4] = compound: Cc1ncc(-c2ccnc(Nc3ccc(S(C)(=O)=O)cc3)n2)n1C(C)C
Summary of the method: as §1

[5] = compound: Cn1cc(-c2ccc3c(c2)CCN3C(=O)Cc2cccc(C(F)(F)F)c2)c2c(N)ncnc21
Summary of the method: as §1

[6] = compound: Cn1cc(CNCC2CCN(c3ncc(C(=O)NO)cn3)CC2)c2ccccc21 [quisinostat]
Summary of the method: as §1

[7] = compound: Cn1cncc1[C@@](N)(c1ccc(Cl)cc1)c1ccc2c(c1)c(-c1cccc(Cl)c1)cc(=O)n2C [tipifarnib]
Summary of the method: as §1

[8] = compound: NC(=O)Nc1cc(-c2cccc(F)c2)sc1C(=O)N[C@H]1CCCNC1
Summary of the method: as §1

[9] = compound: NC(=O)c1cnc(N[C@@H]2CCCC[C@@H]2N)nc1Nc1cccc(-n2nccn2)c1
Summary of the method: as §1

[10] = compound: NC1(c2ccc(-c3nc4ccn5c(=O)[nH]nc5c4cc3-c3ccccc3)cc2)CCC1
Summary of the method: as §1

[11] = compound: NCC(=O)Nc1ccc(-n2nc(C(F)(F)F)cc2-c2ccc3c(ccc4ccccc43)c2)cc1
Summary of the method: as §1

[12] = compound: O=C(CCCCCCC(=O)Nc1ccccc1)NO [vorinostat]
Summary of the method: as §1

[13] = compound: O=C(O)c1ccc2c(c1)nc(Nc1cccc(Cl)c1)c1ccncc12 [silmitasertib]
Summary of the method: as §1

[14] = compound: O=C1NC(=O)C(c2cnc3ccccn23)=C1c1cn2c3c(cc(F)cc13)CN(C(=O)N1CCCCC1)CC2
Summary of the method: as §1

[15] = compound: c1cn2cc(-c3ccc4cn[nH]c4c3)nc(Nc3ccc(N4CCOCC4)cc3)c2n1 [entospletinib]
Summary of the method: as §1

Sequence of UniProt Q9C0B7 (Q9C0B7 whole entry, looked up): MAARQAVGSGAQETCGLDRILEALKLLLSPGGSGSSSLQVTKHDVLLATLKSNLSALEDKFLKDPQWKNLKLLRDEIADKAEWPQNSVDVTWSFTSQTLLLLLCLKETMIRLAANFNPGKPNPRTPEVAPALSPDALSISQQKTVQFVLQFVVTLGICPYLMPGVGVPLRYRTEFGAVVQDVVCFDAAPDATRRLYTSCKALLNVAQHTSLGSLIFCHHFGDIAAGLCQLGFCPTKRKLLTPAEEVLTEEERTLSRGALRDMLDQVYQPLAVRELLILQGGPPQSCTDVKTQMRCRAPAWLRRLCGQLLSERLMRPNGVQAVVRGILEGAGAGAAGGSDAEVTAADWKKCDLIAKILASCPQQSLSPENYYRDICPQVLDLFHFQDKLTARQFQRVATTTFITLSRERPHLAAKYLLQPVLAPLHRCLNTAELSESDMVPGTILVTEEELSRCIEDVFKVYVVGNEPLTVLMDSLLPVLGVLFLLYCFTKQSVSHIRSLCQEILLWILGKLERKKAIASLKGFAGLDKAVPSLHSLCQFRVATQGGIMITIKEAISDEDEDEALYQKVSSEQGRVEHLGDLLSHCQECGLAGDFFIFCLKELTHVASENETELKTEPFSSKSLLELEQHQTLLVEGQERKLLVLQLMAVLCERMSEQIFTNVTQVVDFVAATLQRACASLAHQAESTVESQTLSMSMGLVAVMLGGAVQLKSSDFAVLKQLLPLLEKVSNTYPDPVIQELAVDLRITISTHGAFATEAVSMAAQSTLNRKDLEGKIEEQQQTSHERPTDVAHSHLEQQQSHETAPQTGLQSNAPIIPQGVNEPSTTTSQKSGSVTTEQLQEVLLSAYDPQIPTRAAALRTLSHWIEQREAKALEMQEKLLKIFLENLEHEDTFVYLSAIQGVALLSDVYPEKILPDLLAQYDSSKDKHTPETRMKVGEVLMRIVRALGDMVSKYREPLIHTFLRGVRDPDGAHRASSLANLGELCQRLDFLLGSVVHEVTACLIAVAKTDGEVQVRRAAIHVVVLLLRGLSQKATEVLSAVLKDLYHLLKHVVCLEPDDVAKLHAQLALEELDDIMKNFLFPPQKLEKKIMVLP
Sequence of UniProt P19623 (P19623 whole entry, looked up): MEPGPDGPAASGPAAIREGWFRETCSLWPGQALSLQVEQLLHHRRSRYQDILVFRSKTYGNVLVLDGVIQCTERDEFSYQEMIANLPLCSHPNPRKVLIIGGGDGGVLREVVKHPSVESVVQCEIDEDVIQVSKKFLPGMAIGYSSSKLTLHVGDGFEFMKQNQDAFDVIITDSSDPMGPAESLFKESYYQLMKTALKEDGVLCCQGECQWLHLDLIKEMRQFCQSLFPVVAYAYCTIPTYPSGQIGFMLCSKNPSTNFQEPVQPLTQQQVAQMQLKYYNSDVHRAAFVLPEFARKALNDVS
Sequence of UniProt Q9BXS9 (Q9BXS9 whole entry, looked up): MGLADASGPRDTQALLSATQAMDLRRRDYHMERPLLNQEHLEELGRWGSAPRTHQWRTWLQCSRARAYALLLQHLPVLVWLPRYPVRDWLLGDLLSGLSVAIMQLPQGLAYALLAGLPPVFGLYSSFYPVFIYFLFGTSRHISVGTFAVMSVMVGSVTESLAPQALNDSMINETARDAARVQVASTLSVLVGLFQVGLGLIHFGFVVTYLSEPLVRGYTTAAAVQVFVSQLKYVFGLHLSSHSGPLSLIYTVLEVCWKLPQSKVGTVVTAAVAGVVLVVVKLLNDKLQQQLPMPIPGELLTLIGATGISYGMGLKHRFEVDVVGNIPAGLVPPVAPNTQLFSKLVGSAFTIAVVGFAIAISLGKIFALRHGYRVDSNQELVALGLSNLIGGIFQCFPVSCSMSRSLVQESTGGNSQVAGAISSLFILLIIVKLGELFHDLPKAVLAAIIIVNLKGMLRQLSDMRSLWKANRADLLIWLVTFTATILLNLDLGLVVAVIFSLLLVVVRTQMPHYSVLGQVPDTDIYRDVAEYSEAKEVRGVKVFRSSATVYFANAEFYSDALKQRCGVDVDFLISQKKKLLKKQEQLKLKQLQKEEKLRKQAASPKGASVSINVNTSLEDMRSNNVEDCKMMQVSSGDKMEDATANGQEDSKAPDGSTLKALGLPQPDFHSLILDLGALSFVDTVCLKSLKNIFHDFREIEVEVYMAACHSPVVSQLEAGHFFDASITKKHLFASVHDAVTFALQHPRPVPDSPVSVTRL
Sequence of UniProt O14975 (O14975 whole entry, looked up): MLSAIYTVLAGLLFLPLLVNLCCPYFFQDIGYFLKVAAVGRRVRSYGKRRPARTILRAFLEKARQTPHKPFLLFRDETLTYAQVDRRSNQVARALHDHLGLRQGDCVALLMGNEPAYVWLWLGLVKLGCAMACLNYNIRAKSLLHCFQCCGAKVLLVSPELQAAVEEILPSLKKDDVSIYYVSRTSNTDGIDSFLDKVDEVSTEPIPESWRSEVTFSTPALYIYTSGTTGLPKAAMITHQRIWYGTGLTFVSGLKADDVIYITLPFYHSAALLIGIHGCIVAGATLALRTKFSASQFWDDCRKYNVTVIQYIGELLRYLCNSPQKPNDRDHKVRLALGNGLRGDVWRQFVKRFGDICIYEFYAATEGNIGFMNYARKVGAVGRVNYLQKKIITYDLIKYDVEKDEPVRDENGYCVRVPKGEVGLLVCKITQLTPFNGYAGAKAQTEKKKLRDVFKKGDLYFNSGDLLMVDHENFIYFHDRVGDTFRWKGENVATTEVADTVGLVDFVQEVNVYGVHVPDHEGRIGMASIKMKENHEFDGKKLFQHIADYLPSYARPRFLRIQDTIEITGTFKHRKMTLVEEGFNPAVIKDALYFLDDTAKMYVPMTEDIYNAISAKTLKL
Sequence of UniProt Q9NZ72 (Q9NZ72 whole entry, looked up): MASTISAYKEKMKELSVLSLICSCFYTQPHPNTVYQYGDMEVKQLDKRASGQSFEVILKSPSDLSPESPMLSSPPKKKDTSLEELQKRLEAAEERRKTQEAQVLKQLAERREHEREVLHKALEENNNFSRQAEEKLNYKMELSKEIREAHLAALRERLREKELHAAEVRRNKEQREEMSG
Sequence of UniProt O95793 (O95793 whole entry, looked up): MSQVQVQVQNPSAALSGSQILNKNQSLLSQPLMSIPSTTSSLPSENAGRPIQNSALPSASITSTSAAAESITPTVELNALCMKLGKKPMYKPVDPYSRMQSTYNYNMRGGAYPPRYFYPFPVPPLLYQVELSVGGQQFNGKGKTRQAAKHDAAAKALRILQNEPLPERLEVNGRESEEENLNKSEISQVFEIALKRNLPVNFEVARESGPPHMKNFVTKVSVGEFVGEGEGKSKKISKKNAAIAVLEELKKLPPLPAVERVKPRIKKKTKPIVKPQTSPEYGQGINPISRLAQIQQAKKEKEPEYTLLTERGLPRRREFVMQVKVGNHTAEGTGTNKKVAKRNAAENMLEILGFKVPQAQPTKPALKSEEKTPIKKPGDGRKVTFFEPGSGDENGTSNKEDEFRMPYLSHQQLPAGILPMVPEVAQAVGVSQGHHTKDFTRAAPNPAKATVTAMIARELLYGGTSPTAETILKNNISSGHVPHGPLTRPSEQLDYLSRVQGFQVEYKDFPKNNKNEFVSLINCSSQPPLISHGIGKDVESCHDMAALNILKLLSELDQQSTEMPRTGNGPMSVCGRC
Sequence of UniProt Q6KCM7 (Q6KCM7 whole entry, looked up): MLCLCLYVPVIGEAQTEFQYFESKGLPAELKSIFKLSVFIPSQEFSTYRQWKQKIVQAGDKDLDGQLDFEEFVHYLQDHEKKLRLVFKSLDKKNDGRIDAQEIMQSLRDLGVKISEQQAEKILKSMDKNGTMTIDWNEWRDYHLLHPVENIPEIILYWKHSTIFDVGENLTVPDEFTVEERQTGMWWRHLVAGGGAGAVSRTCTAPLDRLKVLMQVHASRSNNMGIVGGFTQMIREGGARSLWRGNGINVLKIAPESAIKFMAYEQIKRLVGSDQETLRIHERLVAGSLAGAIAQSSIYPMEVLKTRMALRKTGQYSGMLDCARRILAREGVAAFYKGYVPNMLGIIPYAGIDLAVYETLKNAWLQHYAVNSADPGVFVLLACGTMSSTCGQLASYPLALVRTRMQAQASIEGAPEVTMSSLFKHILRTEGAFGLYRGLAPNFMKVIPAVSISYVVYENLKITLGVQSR
Sequence of UniProt Q8NB90 (Q8NB90 whole entry, looked up): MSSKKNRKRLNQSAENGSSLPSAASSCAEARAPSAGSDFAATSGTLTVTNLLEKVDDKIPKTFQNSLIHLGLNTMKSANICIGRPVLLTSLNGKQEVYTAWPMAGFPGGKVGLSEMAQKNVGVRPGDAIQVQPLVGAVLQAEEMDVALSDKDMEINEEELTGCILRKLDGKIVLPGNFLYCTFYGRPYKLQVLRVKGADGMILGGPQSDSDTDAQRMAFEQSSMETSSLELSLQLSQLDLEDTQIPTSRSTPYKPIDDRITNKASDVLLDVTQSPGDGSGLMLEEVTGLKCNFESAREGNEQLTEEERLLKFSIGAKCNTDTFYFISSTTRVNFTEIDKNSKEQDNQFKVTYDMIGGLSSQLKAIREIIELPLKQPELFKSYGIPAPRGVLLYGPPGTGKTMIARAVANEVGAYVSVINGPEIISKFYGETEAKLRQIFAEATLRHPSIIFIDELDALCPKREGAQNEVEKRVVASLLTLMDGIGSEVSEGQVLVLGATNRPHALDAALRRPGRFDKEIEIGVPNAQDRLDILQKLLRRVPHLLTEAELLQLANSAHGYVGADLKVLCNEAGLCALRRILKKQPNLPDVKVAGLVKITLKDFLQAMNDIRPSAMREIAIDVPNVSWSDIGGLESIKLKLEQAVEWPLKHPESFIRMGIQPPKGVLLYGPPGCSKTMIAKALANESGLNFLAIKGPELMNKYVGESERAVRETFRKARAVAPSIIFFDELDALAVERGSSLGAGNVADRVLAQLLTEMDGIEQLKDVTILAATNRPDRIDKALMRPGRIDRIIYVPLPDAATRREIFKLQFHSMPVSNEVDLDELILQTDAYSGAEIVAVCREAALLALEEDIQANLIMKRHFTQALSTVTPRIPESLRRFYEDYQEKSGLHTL

Row | Target | log2 fold change [1] | log2 fold change [2] | log2 fold change [3] | log2 fold change [4] | log2 fold change [5] | log2 fold change [6] | log2 fold change [7] | log2 fold change [8] | log2 fold change [9] | log2 fold change [10] | log2 fold change [11] | log2 fold change [12] | log2 fold change [13] | log2 fold change [14] | log2 fold change [15]
1 | TANGO6 (UniProt Q9C0B7) | 0.042 | -0.056 | -0.006 | 0.019 | 0.025 | -0.056 | 0.044 | 0.046 | -0.037 | -0.001 | 0.007 | -0.389 (active) | 0.019 | -0.037 | -0.009
2 | STMN3 (UniProt Q9NZ72) | -0.068 | 0.218 | 0.035 | -0.041 | -0.032 | 0.006 | 0.176 | -0.022 | -0.006 | 0.052 | -0.028 | 0.065 | -0.033 | -0.004 | 0.07
3 | STK24 (UniProt B4DR80) | 0.031 | 0.298 (active) | 0.092 | 0.086 | -0.005 | -0.019 | 0.007 | 0.187 | 0.023 | -0.005 | 0.023 | 0.029 | -0.014 | -0.033 | 0.001
4 | SRM (UniProt P19623) | 0.026 | -0.009 | -0.008 | 0.009 | 0.012 | 0.009 | 0.014 | 0.041 | 0.017 | 0.045 | 0.009 | -0.029 | 0.008 | 0.052 | 0.001
5 | SNX6, A0A0A0MRI2 | -0.021 | 0.009 | 0.003 | 0.03 | 0.027 | -0.003 | 0.007 | -0.015 | 0.016 | 0.016 | -0.005 | -0.325 (active) | 0.018 | 0.015 | 0.003
6 | STAU1 (UniProt O95793) | -0.008 | -0.024 | -0.004 | -0.002 | 0.007 | 0.003 | -0.009 | 0.037 | 0.001 | 0.005 | 0.045 | -0.035 | 0.017 | -0.009 | 0.009
7 | SNRPD2 (UniProt K7EJB5) | -0.081 | 0.005 | -0.026 | -0.094 | -0.084 | -0.267 | -0.075 | -0.082 | 0.044 | 0 | 0.119 | 0.493 (active) | 0.056 | -0.1 | -0.004
8 | SPATA5 (UniProt Q8NB90) | 0.001 | 0.006 | -0.052 | -0.002 | 0.011 | -0.023 | -0.002 | 0.03 | 0.001 | -0.064 | 0.005 | -0.247 | 0.048 | -0.011 | 0.013
9 | SLC25A25 isoform 3 (UniProt Q6KCM7) | 0.027 | -0.015 | 0.03 | -0.063 | 0.031 | -0.038 | -0.006 | 0.021 | 0.007 | -0.025 | 0.016 | 0.054 | 0.02 | -0.036 | 0.001
10 | SLC26A6 (UniProt Q9BXS9) | 0.057 | 0.05 | -0.4 | 0.164 | -0.154 | 0.006 | 0.05 | 0.033 | 0.054 | -0.128 | 0.012 | 0.048 | 0.03 | 0.021 | -0.111
11 | SLC27A2 (UniProt O14975) | 0.056 | -0.027 | 0.038 | -0.053 | -0.011 | -0.078 | 0.031 | -0.06 | -0.033 | 0.029 | -0.108 | -0.237 | 0.08 | 0.367 | -0.023
